{"source": "ChEMBL document CHEMBL4513146", "about": "“CO-ADD screening of Karazin Kharkiv National University (Ukraine) compounds”", "note": "Entries with a potency or affinity are not part of this list.", "data": [{"test_system": "Cryptococcus neoformans", "settings": "Concentration 32 ug.mL-1; ASSAY_TEST Inhibition of Fungal Growth; detection method Resazurin; Absorption (OD600-OD570); plate type 384well; NBS; CORNING #3640", "units": {"Inhibition": "%"}, "values": [{"compound": "O=C(CSc1nc2ccccc2n2c(-c3ccccc3)nnc12)Nc1ccc(Br)cc1", "Inhibition": -26.76}, {"compound": "COc1ccc(NC(=O)c2ccc3nn(CC(=O)Nc4ccc(C(C)=O)cc4)c(=O)n3c2)cc1", "Inhibition": -6.52}, {"compound": "Cc1nnc2c(S(=O)(=O)N(Cc3ccccc3F)c3cc(F)cc(F)c3)cccn12", "Inhibition": -4.37}, {"compound": "CCc1ccccc1Sc1nccn2c(=O)n(CC(=O)N3CCN(c4ccccc4F)CC3)nc12", "Inhibition": -15.46}, {"compound": "CCCNC(=O)Cn1nc2n(Cc3cccs3)c(=O)c3sccc3n2c1=O", "Inhibition": -15.54}, {"compound": "CCc1nnc2c(S(=O)(=O)N(Cc3cccc(Cl)c3)c3ccccc3)cccn12", "Inhibition": -7.64}, {"compound": "CCc1ccc(N(Cc2ccc(C)cc2)S(=O)(=O)c2cccn3cnnc23)cc1", "Inhibition": -5.61}, {"compound": "CCOC(=O)c1ccc(NC(=O)Cn2nc3c4cc(-c5ccc(C)cc5)nn4ccn3c2=O)cc1", "Inhibition": -28.56}, {"compound": "CSc1ccc(CNC(=O)Cn2nc3c(Oc4cccc(C)c4C)nccn3c2=O)cc1", "Inhibition": -6.54}, {"compound": "COc1ccc(CCNC(=O)Cn2nc3c(N4CCOCC4)nccn3c2=O)cc1OC", "Inhibition": -10.16}, {"compound": "Cc1cc(C)c(NC(=O)CSc2nc3ccccc3n3c(C)nnc23)c(C)c1", "Inhibition": -7.76}, {"compound": "CCc1nnc2c(S(=O)(=O)N(Cc3ccc(F)cc3)c3ccc(Cl)cc3)cccn12", "Inhibition": -6.36}, {"compound": "Cc1cccc(N(Cc2ccc(F)cc2)S(=O)(=O)c2cccn3c(C)nnc23)c1", "Inhibition": -8.62}, {"compound": "COc1ccccc1NC(=O)Cn1nc2c3cc(-c4ccc(C)c(C)c4)nn3ccn2c1=O", "Inhibition": -22.56}, {"compound": "COc1ccc(NC(=O)Cn2nc3c(Oc4cccc(OC)c4)nccn3c2=O)cc1", "Inhibition": -7.1}, {"compound": "CC(C)NC(=O)CCn1c(=O)c2cc(Cl)ccc2n2c(=O)n(CC#N)nc12", "Inhibition": -24.01}, {"compound": "CC(C)Cn1c(=O)c2sccc2n2c(=O)n(CC(=O)NC(C)(C)C)nc12", "Inhibition": -15.87}, {"compound": "CCc1nnc2c(S(=O)(=O)N(Cc3ccc(C)cc3)c3ccc(C(C)C)cc3)cccn12", "Inhibition": -8.19}, {"compound": "COC(=O)c1ccc(NC(=O)CSc2nc3ccccc3n3c(C(C)C)nnc23)cc1", "Inhibition": -21.14}, {"compound": "COc1cc(Cl)c(C)cc1NC(=O)Cn1nc2ccc(SC(C)(C)C)nn2c1=O", "Inhibition": -11.08}, {"compound": "COc1cccc(Oc2nccn3c(=O)n(CC(=O)Nc4ccccc4C(F)(F)F)nc23)c1", "Inhibition": -10.15}, {"compound": "O=C(CSc1nc2ccccc2n2cnnc12)Nc1ccc2c(c1)OCO2", "Inhibition": -24.91}, {"compound": "O=C(Cn1nc2c(SC3CCCCC3)nccn2c1=O)Nc1ccc(Br)cc1", "Inhibition": -23.31}, {"compound": "O=C(Cn1nc2c(SC3CCCCC3)nccn2c1=O)Nc1ccc(F)cc1", "Inhibition": -30.85}, {"compound": "CCc1ccccc1Sc1nccn2c(=O)n(CC(=O)N3CCN(c4ccc(F)cc4)CC3)nc12", "Inhibition": -7.3}]}]}
